Holding throughout (experiment): NCI-60 one-dose screen, 48 h (100 = growth as untreated, 0 = no growth, -100 = all killed)
Holding throughout (details): 10 µM unless noted

Assay [1] deals with SR leukemia.
Assay [2] concerns RPMI-8226 leukemia.
In assay [3] the test system is OVCAR-8 ovarian.
The subject of assay [4] is OVCAR-5 ovarian.
The test system of assay [5] is OVCAR-4 ovarian.
Assay [6] relates to SK-OV-3 ovarian.
In assay [7] the test system is IGROV1 ovarian.
For assay [8], the system named is OVCAR-3 ovarian.
Assay [9] deals with HS 578T breast.
Assay [10] has as its system NCI/ADR-RES ovarian.
Assay [11] concerns T-47D breast.
The test system of assay [12] is BT-549 breast.
The test system of assay [13] is MDA-MB-435 melanoma.
Assay [14] deals with SW-620 colon.
Assay [15] relates to MCF7 breast.
The subject of assay [16] is HCT-116 colon.
Assay [17] concerns HCC-2998 colon.
Assay [18] has as its system KM12 colon.

Growth data for nine compounds are collected here from PubChem BioAssay (NCI).

This is part of a sample that, as a whole, favours compounds with a hit. Of some 83,000 tested, about 20% had one in any assay.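 Results are percent growth after 48 hours of single-concentration exposure. 100 means growth as in untreated cells, lower positive values show inhibition; negative values down to -100 show cell death.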 Unmarked numbers belong to inactive results. Calls of active or inactive are those of the source. The calls were made as follows: active = growth percent below 10; inactive = the rest.

With `C#COc1cccc(Nc2ncnc3cc(NC(=O)[C@H](C)Cl)ccc23)c1`, the growth in [1] was 92.6% [6.25 µM]; in assay [2], 100% [6.25 µM]; in assay [3] it was 9.3% [6.25 µM] (active); in assay [4] it was 25% [6.25 µM]; in [5] it was 56.6% [6.25 µM]; in [6], 3.8% [6.25 µM] (active). For the same compound, the growth in assay [7] was 9.75% [6.25 µM] (active); in [8], 7.9% [6.25 µM] (active); in assay [9] it was 24.8% [6.25 µM]; in [10], 14.8% [6.25 µM]; in assay [11], 6.76% [6.25 µM] (active); in assay [12], 9.94% [6.25 µM] (active). In addition, the growth in assay [13] is -25.1% [6.25 µM] (active); in assay [14] it was 14.5% [6.25 µM]; in assay [15], 11.3% [6.25 µM]; in [16] it was 7.41% [6.25 µM] (active); in assay [17] it was 5.81% [6.25 µM] (active); in assay [18] it was 17.8% [6.25 µM].

Take `O=C(Nc1ccc(Nc2ccncc2)cc1)c1ccc(Nc2ccnc3ccc([N+](=O)[O-])cc23)cc1`: the growth in assay [1] is -14.2% (active); in assay [2], 63.4%; in assay [3], 104%; in assay [4], 105%; in assay [5] it was 84.4%; in assay [6], 89.1%. The growth in assay [7] is 97%; in assay [8], 93.1%; in [9], 110%; in assay [10] it was 106%; in assay [11] it was 122%; in [12], 107%. Besides, the growth in assay [13] is 104%; in [14] it was 105%; in assay [15], 91.9%; in assay [16], 97%; in assay [17], 76.7%; in assay [18] it was 90.1%.

`CCN(CC)CCOc1ccc2ccc(=O)oc2c1`: the growth is -3.51% (active) in [1]; -4.27% (active) in assay [2]; 98.8% in [3]; 96% in assay [4]; 101% in assay [5]; 92.9% in [6]. In addition, the growth in assay [7] was 109%; in [8], 115%; in assay [9] it was 109%; in assay [10], 101%; in assay [11], 97.5%; in [12], 102%. Besides, the growth in assay [13] was 112%; in assay [15] it was 97.6%; in [16], 100%; in assay [17] it was 90.5%; in [18], 103%.

Turning to `Cn1c(=O)c2[nH]c(SC/C(=N/O)c3ccc(Br)cc3)nc2n(C)c1=O`, the growth in assay [1] was 60.4%; in [2], 59.4%; in assay [3] it was 26.5%; in assay [4] it was 54.8%; in assay [5] it was 7.77% (active); in [6], -33.3% (active). Besides, the growth is 20.1% in assay [7]; 11.8% in [8]; 31.8% in assay [9]; 37.1% in assay [10]; 23.1% in assay [11]; 28.3% in assay [12]. Also, the growth in assay [13] was 52%; in assay [14], 92.7%; in assay [15], 69.1%; in assay [17], 16.8%; in assay [18], 56.9%.

`C=C(C)[C@@H]1CC[C@]2(C(=O)Nc3ccccn3)CC[C@]3(C)[C@H](CC[C@@H]4[C@@]5(C)CCCNC(C)(C)[C@@H]5CC[C@]43C)[C@@H]12`: the growth was -29.5% (active) in assay [1]; -46% (active) in assay [2]; 12.4% in assay [3]; 70.7% in [4]; 8.81% (active) in [5]; 32.2% in assay [6]. The growth in assay [7] is 35.4%; in assay [8], 20.9%; in assay [9] it was 26.9%; in assay [10], 61%; in assay [11] it was 25.9%; in [12], 25.7%. The growth in [13] is 2.12% (active); in assay [15], 8.22% (active); in assay [16] it was -43.4% (active); in assay [18], 10.6%.

`COc1ccc(N/N=C/c2cn(-c3ccc(C(=O)O)cc3)nc2-c2cc3ccccc3oc2=O)cc1`: the growth in assay [1] was 44.8%; in [2], 51.6%; in [3] it was 65.4%; in assay [4] it was 70.2%; in assay [5], 79%; in assay [6], 99.1%. In addition, the growth was 71.5% in [7]; 74.1% in assay [8]; 106% in assay [9]; 67.6% in [10]; 49.6% in assay [11]; 77.8% in [12]. In addition, the growth in assay [13] is 52.4%; in [15], 49%; in assay [16], 49.7%; in assay [17] it was 41.8%; in assay [18] it was 48.2%.

On to `CCN(CC)CCOc1ccc(/C(=C(\C)Cc2ccc(OC)cc2)c2ccc(OC(=O)NCc3ccccc3)cc2)cc1`, for which the growth in [1] is -53% (active); in assay [2] it was 3.04% (active); in [3], 68.7%; in assay [4] it was 81.9%; in assay [5], 58%; in assay [6] it was 91.2%. The growth was 77.5% in assay [7]; 76.1% in assay [8]; 63.2% in assay [9]; 78.7% in [10]; 40.6% in [11]; 77.4% in assay [12]. Further, the growth in assay [13] is 40.7%; in [15], 20.6%; in assay [16], 25.3%; in assay [17], 70.6%; in assay [18] it was 63.4%.

Turning to `Oc1c(I)cc(I)cc1CN(Cc1ccccn1)Cc1ccccn1`, the growth in assay [1] is 9.92% (active); in assay [2], 16.1%; in [3], 10.1%; in [4], 55.1%; in assay [5], 26.4%; in [6] it was 25.8%. For the same compound, the growth is 15.3% in assay [7]; 30.8% in assay [8]; 38.9% in assay [9]; 0.252% (active) in assay [10]; 22.4% in assay [11]; 30.7% in assay [12]. The growth is 35.6% in assay [13]; 22.2% in assay [14]; 13.4% in assay [15]; 35.1% in assay [17]; 26.8% in assay [18].

Regarding `[N-]=[N+]=NCC1OC(n2cnc3c(NC(=O)Nc4ccccc4)ncnc32)C2OC(=O)CC12` (centres undefined), the growth in assay [1] is 90.1%; in assay [2], 98.4%; in assay [3], 103%; in assay [4], 95.7%; in assay [5], 106%; in assay [6], 106%. The growth in assay [7] is 91.3%; in [8], 95.1%; in assay [9] it was 112%; in assay [10], 102%; in assay [11], 103%; in assay [12], 104%. Besides, the growth in assay [13] was 109%; in assay [15] it was 92.3%; in assay [16], 101%; in [17], 107%; in assay [18], 106%.
